Assay results reported in PubChem BioAssay (NCATS).
Records with an inconclusive call do not appear. Activity calls are given as the source filed them. Calls follow the shape of the dose curve; as a rule, active = well fitted inhibition curve with a large enough effect; inconclusive = small, poorly fitted or top-dose-only effect; inactive = no such curve, though single readings can be large or run the other way. Where a SMILES comes first, the peptide text is derived from it. [ ]: non-standard residue; d: D form. PhLac = O=C(O)[CH](O)Cc1ccccc1; NMeV = CN[CH](C(=O)O)C(C)C

system: Zika virus NS2B-NS3 protease (unlinked complex); assay: Primary screen GU Rhodamine qHTS for Zika virus inhibitors: Unlinked NS2B-NS3 protease assay (AID 1347159); conditions: Recombinant ZIKV NS2B-NS3 protease, Rhodamine110 substrate fluorescence; series mostly up to 107 µM; activity change, negative = inhibition: at the top concentration; also: nearly all actives have a fitted effect of over 60% in size
Procedure, shortened: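 Unlinked NS2B/NS3, 25 nM; Rhod110 peptide, 1.5 microM; compounds, up to 114 microM. Reaction run 15 min at RT in 10 mM Tris-HCl pH 8.0, 0.01% Tween 20; kinetic fluorescence change fitted with a 4-parameter Hill model.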
% is scaled to controls: 0 for no effect and ±100 for the full control effect; potency is read from the fitted curve at half-maximal effect.

Structure (SMILES) | activity change, negative = inhibition | Potency
COC(=O)C12C(=O)C(C)=C(O)C1(C)C(C)=CC1C34CCC(OC3=O)C(C)(C)C4CCC12C (stereo not given) | 0.0983% [at 57.1 µM] (inactive) | –
CC1(C)CC2C3=CCC4C5(C)CCC(OC6OC(CO)C(O)C(OC7OC(CO)C(O)C(OC8OC(CO)C(O)C(OC9OC(COC%10OC(CO)C(O)C(O)C%10O)C(O)C(O)C9O)C8O)C7O)C6O)C(C)(C)C5CCC4(C)C3(C)CCC2(C(=O)O)CC1O (stereo not given) | -21.5% [at 19.1 µM] (inactive) | –
COc1cc(/C=C/c2cc(O)cc(O[C@@H]3O[C@H](CO)[C@@H](O)[C@H](O)[C@H]3O)c2)ccc1O | 13.2% [at 57.1 µM] (inactive) | –
CC(C)C(C(=O)N1CCCC1C(=O)O)N(C)C(=O)C(O)Cc1ccccc1 (stereo not given) (H-[PhLac]-[NMeV]-Pro-OH; configuration not given here) | 7.19% (inactive) | –
C=C1CCC2C(C)(COC3OC(COC(=O)CC(=O)O)C(O)C(O)C3O)CCCC2(C)C1CCC1=CCOC1=O (stereo not given) | -18.2% [at 57.1 µM] (inactive) | –
C/C=C/C=C/C(CC(=O)O)Nc1ccc(C=O)cc1 (stereo not given) | – | 11.2 µM (active)
CC1(C)CC(=O)N(CCCCN2CCN(c3ncccn3)CC2)C(=O)C1 | 49.7% (inactive) | –
CC1=C2C(=O)O[C@@H](c3ccoc3)[C@]2(C)CCC1 | – | inactive
CC(C)(O)/C=C1/C(=O)C(C)(C)C(=O)C(C)(C)C1(O)O[C@@H]1O[C@H](COC(=O)c2cc(O)c(O)c(O)c2)[C@@H](O)[C@H](O)[C@H]1O (stereo not given in full) | -2.63% [at 32.5 µM] (inactive) | –
CC1C(=O)CC2C3C(O)CC(C(=O)O)C12CC3(C)C (stereo not given) | 4.47% (inactive) | –
O=S(=O)(NC1CCNCC1)c1cc(S(=O)(=O)c2ccccc2)ccc1C(F)(F)F | 14.7% (inactive) | –
CCn1nnnc1NCc1ccc(C(C)C)cc1 | 5.89% (inactive) | –

system: Zika virus NS2B-NS3 protease (linked construct); assay: Primary screen NINDS Rhodamine qHTS for Zika virus inhibitors (AID 1347160); conditions: purified NS2B-NS3 protease, Rhodamine110 substrate fluorescence; series mostly up to 57.1 µM; activity change, negative = inhibition: at the top concentration; also: nearly all actives have a fitted effect of over 55% in size
Procedure, shortened: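 Single-chain NS2B-NS3 protease, 25 nM, pH 8.0; compounds preincubated 15 min. Activity: Rhodamine110 release from 1.5 microM substrate over 15 min, room temperature, data fitted to 4-parameter Hill.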

Structure (SMILES) | activity change, negative = inhibition | outcome | Potency
CC1=C(CC(=O)O)c2cc(F)ccc2C1=Cc1ccc(S(C)(=O)=O)cc1 | 19.3% (inactive) | – | –
CC(=O)O[C@H]1C[C@@H]2[C@]3(CC[C@]4(C)[C@@H](C5(C)CCC(C(C)(C)O)O5)[C@@H](O)C[C@@]24C)C[C@@]32CC[C@H](O[C@@H]3OC[C@@H](O)[C@H](O)[C@H]3O)C(C)(C)[C@H]12 (stereo not given in full) | -12.1% [at 15.1 µM] (inactive) | – | –
c1ccc(Nc2nc3c(s2)CCCc2[nH]ncc2-3)nc1 | 8.9% (inactive) | – | –
CCC(C)/C=C(C)/C=C/C1=CC2=C(Cl)C(=O)C(C)(OC(C)=O)C(=O)C2=CN1CCCC(=O)O (stereo not given) | -1.23% [at 33.1 µM] (inactive) | – | –
COC(=O)C12C(=O)C(C)=C(O)C1(C)C(C)=CC1C34CCC(OC3=O)C(C)(C)C4CCC12C (stereo not given) | 22% [at 33.1 µM] (inactive) | – | –
COc1cc([C@@H]2Oc3c(OC)cc(CCCO)cc3[C@@H]2CO[C@@H]2O[C@H](CO)[C@@H](O)[C@H](O)[C@H]2O)ccc1O | – | inactive [at 33.1 µM] | –
C=C1CCC2C(C)(C)C(O)CCC2(C)C1CCC(C)CCOC(=O)CCC(=O)O (stereo not given) | – | inactive [at 33.1 µM] | –
CC1(C)CC[C@]2(C(=O)O)CC[C@]3(C)C(=CCC4[C@@]5(C)CCC(O[C@@H]6OC[C@H](O)[C@H](O)[C@H]6O[C@@H]6O[C@H](CO)[C@@H](O)[C@H](O)[C@H]6O)[C@@](C)(CO)C5CC[C@]43C)[C@@H]2C1 (stereo not given in full) | – | inactive [at 15.1 µM] | –
CCC[C@@H]1C[C@@H](C(=O)N[C@@H]([C@H]2O[C@H](SC)[C@H](O)[C@@H](O)[C@@H]2O)[C@@H](C)O)N(C)C1 | 11.7% (inactive) | – | –
CC(=O)C1CCC2(C)C3=C(CCC12C)C1(C)CCC(=O)C(C)(C)C1CC3 (stereo not given) | -9.09% [at 33.1 µM] (inactive) | – | –
CC1CCC2(C(=O)OC3OC(CO)C(O)C(O)C3O)CCC3(C(=O)O)C(=CCC4C5(C)CCC(OC6OC(C)C(O)C(O)C6O)C(C)(C)C5CCC43C)C2C1C (stereo not given) | -1.51% [at 15.1 µM] (inactive) | – | –
CC(C)CC(=O)OC[C@H]1O[C@@](COC(=O)CC(C)C)(O[C@H]2O[C@H](CO)[C@@H](O)[C@H](O)[C@H]2O)[C@@H](OC(=O)CC(C)C)[C@@H]1OC(=O)CC(C)C | – | inactive [at 15.1 µM] | –
CC1CC(O)C2(C)C(C(=O)O)=CCCC2C1(C)CCc1ccoc1 (stereo not given) | -17.6% [at 33.1 µM] (inactive) | – | –
COC(=O)C1C(CC(C)=O)C=CC(O)C12Oc1cc(C)cc(O)c1C2=O (stereo not given) | – | inactive [at 33.1 µM] | –
CC1(C)CCC(C)(C)c2cc([C@@H](O)C(=O)Nc3ccc(C(=O)O)cc3F)ccc21 | – | – | 14.1 µM (active)
COc1cc(/C=C/c2cc(O)cc(O[C@@H]3O[C@H](CO)[C@@H](O)[C@H](O)[C@H]3O)c2)ccc1O | 23.9% [at 33.1 µM] (inactive) | – | –
COc1ccc([C@@H]2N[C@H](C(=O)O)Cc3c2[nH]c2ccccc32)cc1CN1CCN(c2ccccc2F)CC1 | 24.9% (inactive) | – | –
C[C@@H]1O[C@@H](O[C@H]2[C@H](OC(=O)[C@]34CCC(C)(C)C[C@H]3C3=CCC5[C@@]6(C)C[C@H](O)[C@H](O[C@@H]7O[C@H](CO)[C@@H](O[C@@H]8O[C@H](CO)[C@@H](O)[C@H](O)[C@H]8O)[C@H](O)[C@H]7O)[C@@](C)(CO)C6[C@H](O)C[C@@]5(C)[C@]3(C)C[C@H]4O)OC[C@H](O)[C@@H]2O)[C@H](O)[C@H](O)[C@H]1O[C@@H]1OC[C@@H](O)[C@H](O[C@@H]2OC[C@](O)(CO)[C@H]2O)[C@H]1O (stereo not given in full) | -19.4% [at 10.7 µM] (inactive) | – | –
